Source: PubChem BioAssay (Tox21)
Results filed as inconclusive are left out. Where a call stands in place of a potency, no number is given. Unmarked numbers belong to inactive results. The source made the active and inactive calls. Calls follow the shape of the full dose curve.

target: Thyrotropin receptor (Homo sapiens) (UniProt P16473); test: qHTS assay to identify small molecule antagonists of the thyroid stimulating hormone receptor (TSHR) signaling pathway (AID 1259385); conditions: TSHR-HEK293 cAMP HTRF, TSH-stimulated antagonist mode; series mostly up to 92.4 µM; also: nearly all actives have a fitted effect of over 20% in size
Sequence (P16473 whole entry, looked up): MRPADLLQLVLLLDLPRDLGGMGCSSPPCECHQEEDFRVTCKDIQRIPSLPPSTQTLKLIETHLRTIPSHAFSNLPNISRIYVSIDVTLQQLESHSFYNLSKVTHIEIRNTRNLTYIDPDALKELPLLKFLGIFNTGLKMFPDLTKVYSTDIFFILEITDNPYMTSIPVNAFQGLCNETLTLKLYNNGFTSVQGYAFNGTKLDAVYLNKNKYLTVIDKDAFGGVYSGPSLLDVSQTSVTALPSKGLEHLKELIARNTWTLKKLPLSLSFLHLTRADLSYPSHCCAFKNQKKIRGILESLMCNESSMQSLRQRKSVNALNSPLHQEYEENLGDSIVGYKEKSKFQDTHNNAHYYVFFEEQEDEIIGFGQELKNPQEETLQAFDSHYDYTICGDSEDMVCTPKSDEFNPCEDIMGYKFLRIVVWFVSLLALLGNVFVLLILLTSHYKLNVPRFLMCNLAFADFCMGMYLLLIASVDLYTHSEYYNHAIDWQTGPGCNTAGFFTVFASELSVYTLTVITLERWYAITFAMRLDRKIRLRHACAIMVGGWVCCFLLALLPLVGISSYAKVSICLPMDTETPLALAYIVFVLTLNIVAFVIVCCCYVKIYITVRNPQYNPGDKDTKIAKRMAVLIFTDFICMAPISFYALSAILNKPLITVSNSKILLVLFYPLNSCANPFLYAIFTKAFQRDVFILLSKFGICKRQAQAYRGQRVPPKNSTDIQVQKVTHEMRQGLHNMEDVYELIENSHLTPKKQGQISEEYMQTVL
Method in brief: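 TSHR-HEK293 cells (800/well) plated 18 h, then compounds with Ro20-1724 and TSH at 1.5 ng/mL final, 30 min at room temperature. cAMP quantified by HTRF (cAMP-d2/anti-cAMP-cryptate, 1 h); 15 concentrations in triplicate.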

SMILES	Potency	activity change, negative = inhibition
Nc1nc(Cl)nc2c1ncn2[C@@H]1O[C@H](CO)[C@@H](O)[C@@H]1F	inactive	–
CN1Cc2cc(C(=O)N3CCC(C4CCNCC4)CC3)ccc2N[C@@H](CC(=O)O)C1=O	inactive	–
O=C(NCCCN1CCOCC1)c1ccc(Cl)cc1	inactive	–
COc1cc2[nH]c(=O)[nH]c(=O)c2cc1OC	inactive	–
C=CC(=O)NCOCC(C)C	inactive	–
CC(C)(CCl)c1ccccc1	inactive	–
CC(=O)Nc1ccccc1C	inactive	–
CC(CCO)CCc1ccccc1 (centres undefined)	inactive	–
CC#N	inactive	–
CN1CCCN=C1/C=C/c1cccs1	inactive	–
COC(=O)c1cc(S(N)(=O)=O)ccc1OC	inactive	–
CO[C@H]1O[C@H](CO)[C@@H](O)[C@H](O)[C@H]1O	inactive	–
CCCCN(CCCC)C(=S)SSC(=S)N(CCCC)CCCC	inactive	–
COC(=O)c1cc(Cl)ccc1NS(=O)(=O)C(F)(F)F	inactive	–
CC1(C)C(=O)N(Br)C(=O)N1Cl	inactive	–
N#C[C@@H]1C[C@@H]2C[C@@H]2N1C(=O)[C@@H](N)C12CC3CC(CC(O)(C3)C1)C2	inactive	–
CC(CCc1ccc2c(c1)OCO2)NN (centres undefined)	inactive	–
Cc1nc2ccccc2s1	inactive	–
Nc1ccc(S(=O)(=O)O)c(N)c1	inactive	–
NC(=O)Nc1ccc(Cl)cc1	inactive	–

SMILES	Potency	activity change, negative = inhibition
O=Cc1c(Cl)cccc1Cl	inactive	–
CO[Si](C)(OC)OC	inactive	–
O=S1OCCO1	inactive	–
CCCOC(=O)c1ccc(N)cc1	inactive	–
O=C(O)Cc1ccc(-c2ccccc2)cc1	inactive	–
OCC1CC=CCC1 (centres undefined)	inactive	–
C=CCCCCCCCCCCCCCCCC	–	-0.238% [at 8.39 µM]
C=CCOC(=O)/C=C\C(=O)OCC=C	inactive	–
Cc1oncc1C(=O)Nc1ccc(C(F)(F)F)cc1	inactive	–
CC(C)CCCCCOC(=O)CCCCC(=O)OCCCCCC(C)C	inactive	–
CC(=O)N(c1onc(C)c1C)S(=O)(=O)c1ccc(N)cc1	inactive	–
OC(CCCN1CCCCC1)(c1ccccc1)c1ccccc1	inactive	–
CCn1cc(C(=O)O)c(=O)c2cc(F)c(N3CCNCC3)nc21	inactive	–
C[N+](C)(C)CCOC(N)=O	inactive	–
CCCOCCOCCO	inactive	–
CCCCCCCCCCCCCCCCBr	–	-0.923% [at 19 µM]
c1ccc(COCc2ccccc2)cc1	inactive	–
CN1CCN(c2c(F)cc3c(=O)c(C(=O)O)cn4c3c2OCN4C)CC1	–	-3.1% [at 19 µM]
O=C1OCCN1/N=C/c1ccc([N+](=O)[O-])o1	inactive	–
